Source: PubChem BioAssay
This is a sample that favours compounds with a hit; in the whole collection about 12% have one here.
AMA1-RON2 inh: AMA1-RON2 (P. falciparum) interaction inhibition; 360,000 tested, 0.2% active; Potency, µM (top dose mostly 58.2 µM), for inactives: at the top dose activity change, negative = inhibition, usual class: inhibitors; AlphaScreen AMA1-biotinylated RON2 peptide binding; AID 720542;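 also: 0% = vehicle wells and -100% = peptide control; nearly all actives have a fitted effect of over 45% in size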
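AMA1 (3D7) with his tag at 25 nM final met compounds first, then biotinylated RON2 peptide at 25 nM; detection used donor plus acceptor beads, 10 µg/mL apiece, read by AlphaScreen after 30 min at room temperature.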
Pf growth 96h: P. falciparum growth inhibition at 96 hours. Potency, µM (top dose mostly 28.7 µM), for the others: at the top dose activity change, negative = inhibition, hits mostly inhibitors. AID 504834. P. falciparum luciferase reporter growth, 96 h. 320,000 tested, 6.9% active; also: % is scaled to controls: 0 for no effect and ±100 for the full control effect
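Cell-based qHTS: luciferase-tagged P. falciparum in erythrocytes (2% hematocrit, 0.05% parasitemia final) incubated with compounds for 96 hours, 37 C, 5% CO2; luciferase detection reagent then added and luminescence measured.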
HCV inhibitor: HCV inhibition; AID 651820; Huh7.5.1 HCVcc-Cre infection, luciferase reporter, 44 h; 340,000 tested, 3.4% active; Potency, µM (titrated, usually from 41.8 µM), for inactives: at the highest dose activity change, negative = inhibition, usual class: inhibitors; also: % is scaled to controls: 0 for no effect and ±100 for the full control effect
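Infectious HCV cell culture screen: compound-treated cells (1,000/well, pre-plated 4 h) are infected with HCVcc-Cre at roughly 0.5 moi and grown 44 h. Infection is quantified by luciferase signal after 15 min substrate incubation at room temperature.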
SARS PLP yeast: SARS-CoV PLP inhibition in yeast. Potency, µM (series often up to 32.9 µM), for the others: at the highest dose activity, positive = growth rescue, most hits filed as activators. S. cerevisiae expressing SARS-CoV PLpro, growth rescue. 330,000 tested, 0.19% active; calls by dose curve; also: 0% is about no effect; nearly all actives have a fitted effect of over 55% in size
NS1 inh: influenza NS1 inhibition | Potency, µM (titrated, usually from 46.1 µM), inactives show top-dose activity, positive = more growth | AID 2326 | 270,000 tested, 0.4% active; calls by dose curve; also: actives are rising curves; nearly all actives have a fitted effect of over 50% in size
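Compounds were scored for reversing the slow growth caused by influenza A NS1 in S. cerevisiae, measured by optical density at 600 nm. Assay medium contained 2% galactose at pH 6.0; NS1-free yeast of the same strain were the positive control.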
Pf growth 48h: P. falciparum growth inhibition at 48 hours (one generation); P. falciparum luciferase growth in erythrocytes, 48 h; Potency, µM (series often up to 28.7 µM), for the others: top-dose activity change, negative = inhibition, usual class: inhibitors; 310,000 tested, 5.9% active; AID 504832; also: % is scaled to controls: 0 for no effect and ±100 for the full control effect
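Growth was read as firefly luciferase luminescence after a 48 h, 37 C, 5% CO2 exposure of compounds to reporter-bearing P. falciparum cultures (0.1% parasitemia, 2% hematocrit final) in Albumax-supplemented RPMI 1640.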
An asterisk follows results filed as active; ? = inconclusive; / = no result shown; [ ] = dose if it differs, or a comment. Unless noted, calls follow the shape of the dose curve; as a rule, active = well fitted curve in the direction sought with a large enough effect; inconclusive = small, poorly fitted or top-dose-only effect, or another doubt; inactive = no such curve, though single readings can be large; an effect the other way counts as inactive or inconclusive. Potency is read from the fitted curve at half-maximal effect.

SMILES | AMA1-RON2 inh | Pf growth 96h | HCV inhibitor | SARS PLP yeast | NS1 inh | Pf growth 48h
O=C(CSc1n[nH]c(-c2ccccn2)n1)Nc1ccc(F)cc1 | -87% | -8% | ? | -4% | 8% | ?
CCOc1ccc(N2CC(C(=O)Nc3ccccc3C(=O)N3CCOCC3)CC2=O)cc1 (stereo not drawn) | 17% | 33% | -14% | 4% | 1% | 0%
Cc1oc2ccc(OC(=O)N(C)C)cc2c1C(=O)OC(C)C | 4% | 2.9µM* | ? | -40% | -105% | ?
Cc1ccc(S(=O)(=O)N2CCN(c3ccccc3)CC2)cc1C(=O)NC1CCCCC1 | -3% | ? | ? | -2% | 11% | -18%
CCc1cc2c(=O)c(-c3ccc4c(c3)OCCO4)c(C)oc2cc1OS(C)(=O)=O | -8% | 4.1µM* | ? | -13% | 14% | ?
COc1cccc(C(=O)c2c[nH]c(C(=O)NCCCN3CCOCC3)c2)c1 | 3% | 2% | 6% | -1% | -4% | -14%
CCN(CC(=O)Nc1c(F)cccc1F)C(=O)CCSc1ccc(F)cc1 | 17% | -2% | 0% | 1% | / | ?
Cc1ccc(OCCOC(=O)c2cccc(S(=O)(=O)N3CC(C)OC(C)C3)c2)cc1 (stereo not drawn) | -4% | ? | 11µM* | -5% | / | 13µM*
Cc1ccc2cc3cc(C(=O)NCCCN4CCCC4=O)oc3nc2c1 | 6% | ? | ? | 1% | -2% | 2.6µM*
O=C(NCCc1ccccc1)C(=O)c1c(-c2ccccc2)cc2ccccn12 | -4% | ? | 5% | 13% | -9% | -18%
CCOc1ccc(CCNC(=O)c2ccc(CS(=O)Cc3ccc(Cl)cc3)o2)cc1OCC (stereo not drawn) | -11% | ? | 2.5µM* | 3% | -20% | -9%
O=C(/C=C/c1ccccc1[N+](=O)[O-])c1ccccc1Br | ? | 13% | ? | -5% | -85% | ?
O=C(NCCC1=CCCCC1)C1CCC(CNc2c(N3CCCCC3)c(=O)c2=O)CC1 (stereo not drawn) | -13% | ? | 8% | -2% | 1% | 9.3µM*
CCCN(C(=O)COC(=O)c1nc2nc(C)cc(C)n2n1)C1CCS(=O)(=O)C1 (stereo not drawn) | -4% | -26% | 9% | -1% | / | -3%
c1cnc2nc(CSc3ncn[nH]3)cn2c1 | 5% | -3% | -6% | 2% | / | -1%
Cc1ccc(S(=O)(=O)NCc2ccc(C(=O)N3CCN(Cc4ccccc4)CC3)cc2)cc1 | -7% | ? | 4µM* | -3% | -7% | /
CCn1c(=O)c(C(=O)CN2CCCc3ccccc32)c(N)n(Cc2ccccc2)c1=O | 7% | 12µM* | ? | 0% | -15% | 9.3µM*
Cc1ccc2nc(NC(=O)C3CCN(S(=O)(=O)c4cnc[nH]4)CC3)sc2c1 | -17% | 12µM* | -14% | ? | -11% | 60%
O=C(Nc1ccccc1N1CCCCC1)c1cc(S(=O)(=O)N2CCOCC2)ccc1F | -12% | 0% | ? | 1% | / | 10µM*
CCCCCCCOC(=O)C[N+](C)(C)CCOC1CC2CCC1(C)C2(C)C (stereo not drawn) | 66% | 13µM* | ? | -64% | -13% | 1.9µM*
CCN1CCN(c2ccc(S(=O)(=O)N3CCOCC3)cc2NC(=O)/C=C/c2ccc(C)cc2)CC1 | 11% | ? | -21% | -6% | / | -98%
CC(OC(=O)CC1CCCCC1)C(=O)Nc1ccc(F)cc1 (stereo not drawn) | 5% | -4% | 4% | 1% | / | -5%
CN(CC(=O)Nc1ccc(OC(F)(F)F)cc1)C(=O)Cc1c(Cl)cccc1Cl | -7% | ? | ? | -2% | 15% | ?
Cc1ccc2cc(C=C(C#N)C#N)c(N3CCCCC3)nc2c1 | 3% | 0% | ? | -3% | -33% | 0%
COc1cccc(N2C(=O)CN(Cc3ccc(OC)c(OC)c3)C2=S)c1 | -7% | ? | -21% | -3% | 1% | 1.5µM*
CCn1c(=O)c(C(=O)CN(C)CC(=O)Nc2cccc(F)c2)c(N)n(Cc2ccccc2)c1=O | 36% | / | ? | -6% | / | /
COc1cc(-c2ccccc2)[nH]c(=S)n1 | 107% | 7.4µM* | -2% | 10% | / | 35%
